Screens deposited in PubChem by National Center for Advancing Translational Sciences (NCATS).
Shown are actives, neighbours in structure and some others; about 19% of the full set was active somewhere.
HT1080NT lethal – kills 2HG-producing HT-1080-NT fibrosarcoma cells; HT-1080-NT fibrosarcoma viability, CellTiter-Glo ATP luminescence, 48 h; Potency, µM (series often up to 46.1 µM), usual class: cytotoxic; hit rate 1.6% among 360,000;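 also: NT is the 2HG producing partner of a matched IDH1 knockdown line; nearly all actives have a fitted effect of over 55% in size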
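HT-1080-NT; 750 cells/well; 5% FBS RPMI; 48 h compound, 37 degrees C; CellTiter-Glo luminescence; curve fitting and curve-class assignment.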
IL-1B inflam inh – blocks inflammasome-driven IL-1 beta release | hit rate 4.7% among 360,000 | THP-1 LPS/ATP IL-1B secretion, AlphaLISA, 16 h; stronger effect = lower value | activity change, % at 57.5 µM; in the data active = activity change below about -50%; inconclusive = mostly about -30% to -49%
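Secreted IL-1B measured by AlphaLISA bead assay after 16 h compound exposure of THP-1 cells; compounds (final up to 57.5 uM) added 1 h before LPS (250 ng/mL) and ATP (1.25 mM) stimulation; lower signal means less secretion.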
TDP1 cell noCPT – qHTS for Inhibitors of human tyrosyl-DNA phosphodiesterase 1 (TDP1): qHTS in cells in absence of CPT | DT40 Tdp1-/- hTDP1 cells, no CPT, ATP luminescence, 48 h | Potency, µM (series often up to 46.2 µM), actives largely listed as inhibitors | hit rate 15% among 420,000; also: nearly all actives have a fitted effect of over 55% in size
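Seeded 400 DT40-hTDP1 cells/well (vehicle DMSO, no 20 nM CPT); pinned compounds; ≥48 hr at 37 °C; CellTiter-Glo luminescence as viability measure.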
TDP1 cell CPT – DT40-hTDP1 cell growth loss with CPT; chicken DT40 Tdp1-/-;hTDP1 cells + 20 nM CPT, ATP luminescence, 48 h; Potency, µM (titrated, usually from 46.2 µM), hits mostly inhibitors; hit rate 12% among 420,000; also: nearly all actives have a fitted effect of over 55% in size
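Chicken DT40 Tdp1-/- cells complemented with human TDP1, 400 cells/well, exposed to compounds plus 20 nM camptothecin for at least 48 h at 37 C; viability read as ATP content by CellTiter-Glo luminescence.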
HT1080 IDH1KD tx – HT-1080 IDH1 knockdown cell toxicity (counter line). Potency, µM (doses to about 46.1 µM), actives largely listed as cytotoxic. hit rate 2% among 360,000. HT-1080 IDH1 knockdown viability, ATP luminescence, 48 h
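HT-1080-IDH1KD cells (IDH1 knocked down), 750/well in RPMI with 5% FBS, treated with compound 48 h at 37 degrees C. Viability by CellTiter-Glo luminescence, normalised to DMSO and no-cell wells; concentration-response curves classed.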
Large screens that a line does not name were inactive. Unless noted, calls follow the shape of the dose curve; as a rule, active = well fitted curve in the direction sought with a large enough effect; inconclusive = small, poorly fitted or top-dose-only effect, or another doubt; inactive = no such curve, though single readings can be large; an effect the other way counts as inactive or inconclusive.

Cc1ccc(C)c(NC(=O)COc2coc(CN3CCc4ccccc43)cc2=O)c1	TDP1 cell noCPT 11.6µM
O=C1C=CC2C(c3ccc4c(c3)OCO4)CC1N2Cc1ccccc1 (stereo not drawn)	TDP1 cell noCPT 6.5µM, TDP1 cell CPT 8.2µM
CCS(=O)(=O)N1CCN(c2ccc(C(=O)N3CCOCC3)cc2[N+](=O)[O-])CC1	none
CC1C(=O)N(Cc2cn(CCC3OCCCO3)nn2)CCS(=O)(=O)N1Cc1ccc(-c2ccccc2)cc1 (stereo not drawn)	TDP1 cell noCPT 16.4µM, TDP1 cell CPT inconclusive
CC(C)(C)OC(=O)N1CCC(c2c(C(=O)NCCN3CCOCC3)cnn2-c2cccc(F)c2)CC1	none (no result: HT1080NT lethal, IL-1B inflam inh, HT1080 IDH1KD tx)
CC(C)c1nc2oc3c(NCC4CCCO4)ncnc3c2c2c1CCC2 (stereo not drawn)	TDP1 cell noCPT 16µM, TDP1 cell CPT 26µM
Cc1ccc2nc(-c3ccc(C#N)cc3)c(Cc3cccc(Cl)c3)n2c1	HT1080NT lethal inconclusive, TDP1 cell noCPT 18µM, TDP1 cell CPT 18µM, HT1080 IDH1KD tx 26µM
COCCn1c(SCC(=O)Nc2cc(C)cc(C)c2)nc2ccccc2c1=O	TDP1 cell noCPT inconclusive, TDP1 cell CPT inconclusive
COc1ccc(CNc2ccc(Cl)cc2)cc1Cn1ccnc1	IL-1B inflam inh -70.8, TDP1 cell noCPT 16.4µM, TDP1 cell CPT inconclusive
CCOc1c(OC)cccc1C1CC(=O)Nc2cc(OC)c(OC)cc21 (stereo not drawn)	TDP1 cell noCPT 18µM, TDP1 cell CPT inconclusive
Clc1ccc2nc(C3CCCCC3)c(Cc3ccsc3)n2c1	TDP1 cell noCPT inconclusive, TDP1 cell CPT 23µM
COc1c(F)c(F)c(C(=O)Nc2cccc(Cl)c2N2CCOCC2)c(F)c1F	TDP1 cell noCPT 21µM, TDP1 cell CPT 15µM
CC(C)c1ccc(N2C=Nc3ccc(C(C)C)cc3C2)cc1	HT1080NT lethal inconclusive, IL-1B inflam inh -97, TDP1 cell noCPT inconclusive, TDP1 cell CPT inconclusive, HT1080 IDH1KD tx 23µM
O=C(O)C(Cc1c[nH]c2ccccc12)NS(=O)(=O)c1cccc(Cl)c1Cl (stereo not drawn)	none
COc1ccc(-c2cc(C(F)F)n3ncc(C(=O)N4CCc5ccccc5C4)c3n2)cc1	HT1080NT lethal inconclusive, IL-1B inflam inh inconclusive, TDP1 cell noCPT inconclusive, TDP1 cell CPT inconclusive
CCCOc1c(OC)cccc1C1CC(=O)Nc2cc3c(cc21)OCO3 (stereo not drawn)	HT1080NT lethal inconclusive, TDP1 cell noCPT 21µM, TDP1 cell CPT inconclusive
CC(O)[C@H]1CC[C@H]2[C@@H]3CC[C@@H]4C[C@@H](O)CC[C@]4(C)[C@H]3CC[C@]12C (stereo partly drawn)	none (no result: HT1080NT lethal, IL-1B inflam inh, HT1080 IDH1KD tx)
O=C(c1cnn2c(C(F)F)cc(-c3ccccc3)nc12)N1CCN2CCCC2C1 (stereo not drawn)	none
O=C(NC1CCCCC1)C1c2ccccc2OCC(=O)N1CC(F)(F)F (stereo not drawn)	none
O=C(C1CN(C(=O)c2cc3cc(Cl)ccc3o2)c2ccccc2O1)N1CCCCC1 (stereo not drawn)	TDP1 cell noCPT inconclusive, TDP1 cell CPT inconclusive
O=C1CN(C(=O)c2ccc(S(=O)(=O)N3CCCC3)cc2)C(c2ccccc2)c2cc(Br)ccc2N1 (stereo not drawn)	TDP1 cell noCPT inconclusive, TDP1 cell CPT 15µM (no result: HT1080NT lethal, IL-1B inflam inh, HT1080 IDH1KD tx)
COc1ccccc1C1CCN(C(=O)c2ccc(C(C)(C)C)cc2)CC1	HT1080NT lethal inconclusive, IL-1B inflam inh -92, TDP1 cell noCPT 16µM, TDP1 cell CPT inconclusive, HT1080 IDH1KD tx inconclusive
O=C1CC(N2CCN(C/C=C/c3ccccc3)CC2)C(=O)N1CCc1ccccc1 (stereo not drawn)	HT1080NT lethal inconclusive, TDP1 cell noCPT 21µM, TDP1 cell CPT 18µM
Cc1ccc(C(=O)C2CCN(S(=O)(=O)c3ccc(C(=O)O)cc3)CC2)cc1	none
Cc1ccc(C(=O)/C=C/c2c[nH]c3ccccc23)cc1	HT1080NT lethal inconclusive, HT1080 IDH1KD tx inconclusive
CCOC(=O)c1c(NC(=O)CSc2nnc(Cc3ccccc3)o2)sc(C)c1C	TDP1 cell noCPT inconclusive, TDP1 cell CPT inconclusive
COc1cc(-c2cnc3ccccc3c2)cc2c1OCCN(S(=O)(=O)C[C@]13CC[C@H](CC1=O)C3(C)C)C2	TDP1 cell noCPT inconclusive (no result: HT1080NT lethal, IL-1B inflam inh, HT1080 IDH1KD tx)
